Assay results from the supplement of paper PMC5662767.
Counter-ions that a name gives are not always drawn.

System: Drosophila S2 cl14 SmoIP sensor cells
Assay: normalized SmoIP GFP fluorescence (untreated unstimulated = 0%, untreated Hh-stimulated = 100%); higher = more Smo activation sensor fluorescence
Details: compound concentration: 2 uM, 24 h
[1] = stimulation: Hh conditioned medium (+Hh)
[2] = stimulation: mock conditioned medium (-Hh)
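Further: flow cytometry read-out as median GFP intensity of gated cells, compounds added 30 min before Hh-conditioned or mock medium, mock-treated cells serving as unstimulated baseline.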

Compound | normalized SmoIP GFP fluorescence [1] [%] | normalized SmoIP GFP fluorescence [2] [%]
CCCCNC(=O)NS(=O)(=O)c1ccc(C)cc1 [tolbutamide] | 108 | -16.8
Cc1cc(/C=C/C#N)cc(C)c1Nc1ccnc(Nc2ccc(C#N)cc2)n1 [rilpivirine] | 110 | -0.151
COc1cccc(C=NCCN=Cc2cccc(OC)c2[O-])c1[O-].[Cl-].[Mn+3] | 114 | -2.2
Cc1cc(C)c(Nc2ccnc(Nc3ccc(C#N)cc3)n2)c(C)c1 [dapivirine] | 111 | -4.13
CC(C)CN(C[C@@H](O)[C@H](Cc1ccccc1)NC(=O)O[C@H]1CO[C@H]2OCC[C@H]21)S(=O)(=O)c1ccc(N)cc1 [Darunavir-Ethanolate(Prezista)] | 101 | -5.54
O=C(O)Cc1cccc(OCCCN(Cc2cccc(C(F)(F)F)c2Cl)CC(c2ccccc2)c2ccccc2)c1 | 130 | -0.116
O=C(Nc1cccc2cccnc12)c1ccc(N2C(=O)[C@@H]3[C@H](C2=O)[C@@H]2C=C[C@H]3C2)cc1 [iwr-1-endo] | 114 | -4.92
CC(C)n1c(/C=C/[C@@H](O)C[C@@H](O)CC(=O)O)c(-c2ccc(F)cc2)c2ccccc21 [Fluvastatin-Sodium(Lescol] | 78.2 | -7.6
Cc1c(-c2ccccc2)oc2c(C(=O)OCCN3CCCCC3)cccc2c1=O [flavoxate-hcl] | 106 | 0.474
COC(=O)c1ccc2c(c1)NC(=O)/C2=C(\Nc1ccc(N(C)C(=O)CN2CCN(C)CC2)cc1)c1ccccc1 | 108 | 7.92
C[C@]12CCC(=O)C=C1[C@@H]1C[C@@H]1[C@H]1[C@@H]3[C@@H]4C[C@@H]4[C@@]4(CCC(=O)O4)[C@@]3(C)CC[C@@H]12 [Drospirenone] | 110 | 1.03
